Assay [1] in a line: NCI Yeast Anticancer Drug Screen. Data for the rad50 strain (AID 155).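 Also: 0% = growth of vehicle-only cultures of the same strain.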 As to conditions: S. cerevisiae rad50 strain growth inhibition, hits give high values. An outline of the steps:
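Relative growth inhibition (compound vs vehicle) was measured in yeast with a defined repair-gene alteration.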

Assay [2] is described as follows: NCI Yeast Anticancer Drug Screen. Data for the mec2-1 strain (AID 157). The note with it: S. cerevisiae mec2-1 strain, hits give high values. An outline of the steps:
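Strain: mec2-1 (DNA repair/cell cycle alteration). Compound exposure, then growth measured; inhibition expressed relative to vehicle.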

Assay [3] can be described thus: NCI Yeast Anticancer Drug Screen. Data for the sgs1 mgt1 strain (AID 161).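 Also: 0% = growth of cultures given vehicle only.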 As to conditions: S. cerevisiae sgs1 mgt1 strain, hits give high values. The method, boiled down:
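Mutant yeast exposed to compound; growth scored against vehicle-only wells.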

A short description of assay [4]: NCI Yeast Anticancer Drug Screen. Data for the cln2 rad14 strain (AID 165).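 Also: 0% = growth equal to vehicle treated cultures.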 The note with it: S. cerevisiae cln2 rad14 strain, hits give high values. The method, boiled down: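 Compounds are applied to the cln2 rad14 yeast strain, and growth is then compared with that of vehicle-treated cultures to give inhibition.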
A short description of assay [5]: NCI Yeast Anticancer Drug Screen. Data for the bub3 strain (AID 167). As to conditions: S. cerevisiae bub3 mutant strain, hits give high values. An outline of the steps: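 Screening used yeast with an engineered genetic alteration affecting cell cycle control. Compound-exposed cultures were compared with vehicle cultures, and reduced growth was taken as inhibition.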

Assay [6] is described as follows: NCI Yeast Anticancer Drug Screen. Data for the mlh1 rad18 strain (AID 175). As to conditions: S. cerevisiae mlh1 rad18 strain growth inhibition, hits give high values. The method, boiled down:
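Read-out is yeast growth inhibition, calculated against vehicle-only controls. The compound was applied to a strain engineered with DNA damage repair alterations.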

[7] abbreviates: at 5.0 µM (retest, dose inferred, filed as 0.5).
[8] abbreviates: at 50.0 µM (retest, dose inferred, filed as 5.0).

Each structure is given as a SMILES string. This is part of a sample that, as a whole, favours compounds with a hit. Of some 79,000 tested, about 15% had one in any assay. Unmarked numbers belong to inactive results. The source made the active and inactive calls. Rule as the data show it: active = growth inhibition above about 70%; inactive = the rest.

As to `CN(C)CCOC1OCN(C)CC1(C)C` (stereo not given), the growth inhibition in assay [1] (setting [7]) is 0%; in assay [1] (setting [8]), -12%; in assay [1] (at 50.0 µM), 4.55%; in assay [2] (setting [7]), 0%; in assay [2] (setting [8]) it was -7%; in assay [2] (at 50.0 µM) it was 7.2%. For the same compound, the growth inhibition in assay [3] (setting [7]) is -1%; in assay [3] (setting [8]) it was -8%; in assay [3] (at 50.0 µM), -0.9%; in assay [4] (setting [7]) it was 1%; in assay [4] (setting [8]), -15%; in assay [4] (at 50.0 µM), 36.1%. Moreover, the growth inhibition in assay [5] (setting [7]) was -2%; in assay [5] (setting [8]), -3%; in assay [5] (at 50.0 µM) it was -3.75%; in assay [6] (setting [7]), 2%; in assay [6] (setting [8]) it was -12%; in assay [6] (at 50.0 µM), -1.05%.
In the case of `Cc1cc(N2C(=O)CSC2=S)c([N+](=O)[O-])cc1C`, the growth inhibition in assay [1] (setting [7]) was 23%; in assay [1] (setting [8]), 99% (active); in assay [1] (at 50.0 µM), 99.2% (active); in assay [2] (setting [7]), 17%; in assay [2] (setting [8]) it was 100% (active); in assay [2] (at 50.0 µM) it was 99.5% (active). Moreover, the growth inhibition in assay [3] (setting [7]) was 64%; in assay [3] (setting [8]), 99% (active); in assay [3] (at 50.0 µM), 99.5% (active); in assay [4] (setting [7]), 7%; in assay [4] (setting [8]), 97% (active); in assay [4] (at 50.0 µM) it was 99.1% (active). In addition, the growth inhibition in assay [5] (setting [7]) is 42%; in assay [5] (setting [8]), 99% (active); in assay [5] (at 50.0 µM), 99.5% (active); in assay [6] (setting [7]), 84% (active); in assay [6] (setting [8]), 99% (active); in assay [6] (at 50.0 µM) it was 99.3% (active).
For `Cc1ccc(-c2n[nH]c(=O)n2/N=C\c2ccccc2)cc1`, the growth inhibition in assay [1] (setting [7]) is 21%; in assay [1] (setting [8]), 38%; in assay [1] (at 50.0 µM) it was 40.9%; in assay [2] (setting [7]), 18%; in assay [2] (setting [8]) it was 25%; in assay [2] (at 50.0 µM), 21.9%. Further, the growth inhibition in assay [3] (setting [7]) is 28%; in assay [3] (setting [8]), 39%; in assay [3] (at 50.0 µM), 50.1%; in assay [4] (setting [7]), 12%; in assay [4] (setting [8]) it was 31%; in assay [4] (at 50.0 µM), 15.2%. The growth inhibition in assay [5] (setting [7]) was 4%; in assay [5] (setting [8]), 23%; in assay [5] (at 50.0 µM) it was 23%; in assay [6] (setting [7]) it was 17%; in assay [6] (setting [8]), 44%; in assay [6] (at 50.0 µM), 59%.
`Fc1ccc2c(c1)Nc1cc(F)cc(F)c1S2`: the growth inhibition in assay [1] (setting [7]) was -4%; in assay [1] (setting [8]) it was 54%; in assay [1] (at 50.0 µM), 2.7%; in assay [2] (setting [7]) it was -5%; in assay [2] (setting [8]), 12%; in assay [2] (at 50.0 µM) it was -2%. The growth inhibition in assay [3] (setting [7]) was -4%; in assay [3] (setting [8]), 36%; in assay [3] (at 50.0 µM) it was 65.7%; in assay [4] (setting [7]) it was 0%; in assay [4] (setting [8]) it was 1%; in assay [4] (at 50.0 µM), 2.75%. In addition, the growth inhibition in assay [5] (setting [7]) is -3%; in assay [5] (setting [8]), 5%; in assay [5] (at 50.0 µM) it was 40.8%; in assay [6] (setting [7]) it was -6%; in assay [6] (setting [8]) it was 48%; in assay [6] (at 50.0 µM) it was 21.5%.
For `CC(C)C(=O)N1Cc2cc(Cl)cc(Cl)c2OC(=O)c2ccccc21`, the growth inhibition in assay [1] (setting [7]) was 18%; in assay [1] (setting [8]), 3%; in assay [1] (at 50.0 µM), 71% (active); in assay [2] (setting [7]), -1%; in assay [2] (setting [8]) it was 17%; in assay [2] (at 50.0 µM) it was 36.1%. For the same compound, the growth inhibition in assay [3] (setting [7]) was -13%; in assay [3] (setting [8]), 3%; in assay [3] (at 50.0 µM), 43.6%; in assay [4] (setting [7]) it was 32%; in assay [4] (setting [8]) it was 47%; in assay [4] (at 50.0 µM) it was 48.7%. The growth inhibition was 19% in assay [5] (setting [7]); 28% in assay [5] (setting [8]); 52.9% in assay [5] (at 50.0 µM); 4% in assay [6] (setting [7]); 11% in assay [6] (setting [8]); 57.9% in assay [6] (at 50.0 µM).
Consider `O=C(NO)Nc1nc(Cl)c(Cl)nc1Cl`, for which the growth inhibition in assay [1] (setting [7]) is 16%; in assay [1] (setting [8]), 97% (active); in assay [1] (at 50.0 µM), 90% (active); in assay [2] (setting [7]) it was 18%; in assay [2] (setting [8]), 99% (active); in assay [2] (at 50.0 µM) it was 92.7% (active). Besides, the growth inhibition in assay [3] (setting [7]) is 30%; in assay [3] (setting [8]), 99% (active); in assay [3] (at 50.0 µM) it was 90.2% (active); in assay [4] (setting [7]), 2%; in assay [4] (setting [8]), 99% (active); in assay [4] (at 50.0 µM), 83.5% (active). The growth inhibition in assay [5] (setting [7]) is 6%; in assay [5] (setting [8]), 98% (active); in assay [5] (at 50.0 µM), 90.3% (active); in assay [6] (setting [7]), 20%; in assay [6] (setting [8]) it was 99% (active); in assay [6] (at 50.0 µM) it was 90.3% (active).
For `OC/C(=C\c1ccccc1Br)c1ccccc1Br`, the growth inhibition in assay [1] (setting [7]) is 2%; in assay [1] (setting [8]), 99% (active); in assay [1] (at 50.0 µM), 99% (active); in assay [2] (setting [7]), 7%; in assay [2] (setting [8]) it was 100% (active); in assay [2] (at 50.0 µM) it was 99.1% (active). The growth inhibition in assay [3] (setting [7]) was 6%; in assay [3] (setting [8]), 66%; in assay [3] (at 50.0 µM), 99.2% (active); in assay [4] (setting [7]) it was 0%; in assay [4] (setting [8]), 100% (active); in assay [4] (at 50.0 µM) it was 97.5% (active). Besides, the growth inhibition is 10% in assay [5] (setting [7]); 99% (active) in assay [5] (setting [8]); 99% (active) in assay [5] (at 50.0 µM); -10% in assay [6] (setting [7]); 99% (active) in assay [6] (setting [8]); 99% (active) in assay [6] (at 50.0 µM).
Take `CC12CCC3c4cc(O)ccc4CCC3C1CCC2O` (stereo not given): the growth inhibition in assay [1] (setting [7]) was 4%; in assay [1] (setting [8]) it was 54%; in assay [1] (at 50.0 µM), 50.2%; in assay [2] (setting [7]), -4%; in assay [2] (setting [8]), 51%; in assay [2] (at 50.0 µM), 26.5%. Besides, the growth inhibition is 1% in assay [3] (setting [7]); 81% (active) in assay [3] (setting [8]); 58.2% in assay [3] (at 50.0 µM); -6% in assay [4] (setting [7]); 41% in assay [4] (setting [8]); 24.8% in assay [4] (at 50.0 µM). For the same compound, the growth inhibition was -1% in assay [5] (setting [7]); 54% in assay [5] (setting [8]); 55.4% in assay [5] (at 50.0 µM); 4% in assay [6] (setting [7]); 67% in assay [6] (setting [8]); 37% in assay [6] (at 50.0 µM).
Consider `CN(C)C(=S)S(=O)(=O)CCCCS(=O)(=O)C(=S)N(C)C`, for which the growth inhibition in assay [1] (setting [7]) was -1%; in assay [1] (setting [8]), 3%; in assay [1] (at 50.0 µM), 86.3% (active); in assay [2] (setting [7]), 3%; in assay [2] (setting [8]) it was 8%; in assay [2] (at 50.0 µM), 32.1%. In addition, the growth inhibition in assay [3] (setting [7]) is 2%; in assay [3] (setting [8]), 11%; in assay [3] (at 50.0 µM) it was 92.3% (active); in assay [4] (setting [7]) it was -6%; in assay [4] (setting [8]) it was -1%; in assay [4] (at 50.0 µM), 9%. Also, the growth inhibition in assay [5] (setting [7]) was -2%; in assay [5] (setting [8]), 0%; in assay [5] (at 50.0 µM), 20.9%; in assay [6] (setting [7]), -3%; in assay [6] (setting [8]) it was 7%; in assay [6] (at 50.0 µM), 81.8% (active).
As to `O=C1C=C(Cl)C(=O)C(Cl)=C1Cl`, the growth inhibition is -14% in assay [1] (setting [7]); 99% (active) in assay [1] (setting [8]); 99.2% (active) in assay [1] (at 50.0 µM); 11% in assay [2] (setting [7]); 99% (active) in assay [2] (setting [8]); 99.3% (active) in assay [2] (at 50.0 µM). In addition, the growth inhibition in assay [3] (setting [7]) was 12%; in assay [3] (setting [8]), 99% (active); in assay [3] (at 50.0 µM), 99.2% (active); in assay [4] (setting [7]), -25%; in assay [4] (setting [8]) it was 91% (active); in assay [4] (at 50.0 µM), 98.7% (active). In addition, the growth inhibition in assay [5] (setting [7]) was 8%; in assay [5] (setting [8]) it was 99% (active); in assay [5] (at 50.0 µM), 99% (active); in assay [6] (setting [7]), 3%; in assay [6] (setting [8]) it was 99% (active); in assay [6] (at 50.0 µM), 98.8% (active).

For the origin of these results see PubChem BioAssay (NCI).
